The record followed here is PubChem BioAssay (NCATS).

Each structure is given as a SMILES string. “And” between values parts separate entries of the source, which are not always exact repeats. Equal values may be shown once. Inconclusive results are not listed. Entries that show only a call come without a potency. The source made the active and inactive calls. Calls come from the whole dose curve; as a rule, active = well fitted inhibition curve with a large enough effect; inconclusive = small, poorly fitted or top-dose-only effect; inactive = flat fitted curve, though single readings scatter.
Potency is the fitted concentration of half-maximal effect.

A short description of the assay: P-glycoprotein substrates identified in KB-8-5-11 adenocarcinoma cell line, qHTS therapeutic library screen (AID 1346987). Note: nearly all actives have a fitted effect of over 65% in size. The note with it: KB-8-5-11 (P-gp overexpressing) viability, CellTiter-Glo, 72 h; series mostly up to 44.5 µM. An excerpt: The ATP-binding cassette transporters P-glycoprotein (P-gp) is known to limit brain penetration of many chemotherapy drugs. […] As such, we developed a high-throughput screen (HTS) to identify substrates of P-gp from a series of chemical libraries including the National Center for Advancing Translational Sciences Pharmaceutical Collection NPC, 2,816 compounds), testing a total of 10,804 compounds, most of which have known mechanisms of action. We used the CellTiter-Glo viability assay to test library compounds against the parental KB-3-1 human cervical adenocarcinoma cell line and the colchicine-selected sub-line KB-8-5-11 that over-expresses P-gp. KB-8-5-11 cells were also tested in the presence of a P-gp inhibitor (tariquidar) to assess reversability of transporter-mediated resistance. Of the tested compounds, a total of 90 P-gp substrates were identified including 55 newly identified P-gp substrates. Substrates were confirmed using an orthogonal killing assay against HEK-293 cells transfected with P-gp. As exemplars, we confirmed that […] (cyclin-dependent kinase inhibitor); AT9283, (Janus kinase 2/3 inhibitor); ispinesib (kinesin spindle protein inhibitor); gedatolisib (PKI-587, phosphoinositide 3-kinase/mammalian target of rampamycin inhibitor); GSK-690693 (AKT inhibitor); and KW-2478 (heat shock protein 90 inhibitor) were substrates , and direct ATPase stimulation was assessed. ABCG2 was also found to confer high levels of resistance to AT9283, GSK-690693 and gedatolisib, while ispinesib, AT7519 and KW-2478 were weaker substrates.
The HeLa derivative cell line, KB-3-1, and its colchicine-selected, P-gp-overexpressing subline, KB-8-5-11 were maintained in DMEM with 10% FCS and Pen/Strep with glutamine at 37 degree C in 5% CO2. For KB-8-5-11 cells, colchicine was added to the medium at a concentration of 100 ng/mL. HEK-293 cells transfected with empty vector (pcDNA) or vector containing human ABCB1 (MDR-19) or ABCG2 (R-5) have been described previously (Robey, Lin, Qiu, Chan & Bates, 2011) and were maintained in EMEM supplemented with 10% FCS, Pen/Strep and glutamine with 2 mg/ml G418 to select for the expression of the transporter. Cultures were confirmed to be free of mycoplasma infection using the MycoAlert Mycoplasma Detection Kit (Lonza, Walkersville, MD). For the screen, assay medium was identical to culture medium except for KB-8-5-11 where colchicine was excluded from the medium.
All cell lines were plated into 1536-well plates at 500 cells/well in 5 uL media. Compounds were then pinned in dose-response using a 1536-head pin tool (Kalypsis, San Diego, CA) and plates were incubated at 37 degree C in 5% CO2 for an additional 72 h. CellTiter-Glo reagent (Promega) was dispensed into the wells, incubated for 5 min and luminescence was read on a ViewLux instrument (Perkin-Elmer). Cytotoxic compounds were defined as those that yielded a curve class of -1.1, -1.2, -2.1, -2.2, -2.3, or -2.4, a maximum response of >50% and an AC50 of < 10 uM. Cherry-picked hits from screening analysis were tested with both the KB pair of cell lines, and the pcDNA (empty vector control) and MDR-19 (P-gp overexpressing) pair were tested, in the absence and presence of tariquidar.
(In general: In qHTS, concentration-response curves come from the screen itself.)
For the compound `Oc1ccc([C@H]2CNCc3c2ccc(O)c3O)cc1O`, the Potency entry was “inactive”. For the compound `O=C(CCl)c1ccc(Cl)cc1Cl`, the Potency is 2.91 µM (active) and 11.2 µM (active).

`C[C@]12CC[C@H](O)CC1=CC[C@@H]1[C@@H]2CC[C@]2(C)C(=O)CC[C@@H]12`: the Potency result is “inactive”.

As to `O=C(O)CCCCCCNC1c2ccccc2CCc2ccccc21`, the Potency entry was “inactive”. Consider `NC1(c2ccccc2)CCCCC1`, for which the Potency result was “inactive”. With `COc1cc(N)c(Cl)cc1C(=O)NC1CN2CCC1CC2` (stereo not given), the Potency entry is “inactive”. On to `Nc1ccc(N)cc1`, for which the Potency result is “inactive”.

For the compound `CCOP(=S)(OCC)O/N=C(\C#N)c1ccccc1`, the Potency entry is “inactive”. On to `Cc1nnc2n1-c1sc(CCc3ccc(CC(C)C)cc3)cc1C(c1ccccc1Cl)=NC2C` (stereo not given), for which the Potency was 14.6 µM (active). `CC[n+]1c(-c2ccccc2)c2cc(N)ccc2c2ccc(N)cc21`: the Potency result was “inactive”.

As to `CC(Cc1ccc2c(c1)OCO2)NO` (stereo not given), the Potency result is “inactive”. Turning to `C[N+](C)(C)CCOC(=O)C(O)(c1ccccc1)c1ccccc1`, the Potency result was “inactive”. On to `ClC1=C(Cl)C2(Cl)C(CBr)CC1(Cl)C2(Cl)Cl` (stereo not given), for which the Potency entry is “inactive”. Take `NC(=O)CN1CCCC1=O`: the Potency entry was “inactive”. Consider `CCN(CC)C(C)C(=O)c1ccccc1` (stereo not given), for which the Potency entry was “inactive”. In the case of `CC(C)C(Br)C(=O)NC(N)=O` (stereo not given), the Potency entry is “inactive”. As to `C[C@]12CC[C@H]3[C@@H](CCC4=CC(=O)CC[C@@H]43)[C@@H]1CC[C@@H]2O`, the Potency is 2.91 µM (active) and 5.8 µM (active). With `O=C(O)c1nn(Cc2ccc(Cl)cc2Cl)c2ccccc12`, the Potency entry was “inactive”. For the compound `CCOC(=O)c1cncn1C(C)c1ccccc1` (stereo not given), the Potency entry is “inactive”. For `CCC1(c2cnc[nH]2)Cc2ccccc2C1`, the Potency result is “inactive”. In the case of `COc1cc(CC(C)N)c(OC)cc1Br` (stereo not given), the Potency result is “inactive”. For the compound `CCCC[N+]1(C)[C@@H]2CC(OC(=O)[C@H](CO)c3ccccc3)C[C@H]1[C@@H]1O[C@@H]12` (stereo not given in full), the Potency entry is “inactive”. Then `C[C@@H]1C[C@@H]([C@H](O)CC2CC(=O)NC(=O)C2)C(=O)[C@@H](C)C1`, with 2.31 µM (active) and 590 nM (active).

`C[C@@H]1CN(C2CCC(C#N)(c3ccc(F)cc3)CC2)CC[C@]1(C(=O)O)c1ccccc1` (stereo not given in full): the Potency entry was “inactive”.

`C#C[C@]1(O)CC[C@H]2[C@@H]3CCC4=CC(=O)CCC4=C3C=C[C@@]21CC`: the Potency was 2.06 µM (active).

For the compound `O=C(O)Cc1ccccc1`, the Potency result was “inactive”. For the compound `COc1ccc2[nH]cc(CCN(C(C)C)C(C)C)c2c1`, the Potency result was “inactive”. On to `C[C@H]1C(=O)O[C@@H]2CCN3CC=C(COC(=O)[C@](C)(O)[C@]1(C)O)[C@H]23`, for which the Potency entry is “inactive”. Consider `c1ccc2nc(N3CCNCC3)ccc2c1`, for which the Potency entry was “inactive”.

For the compound `CCOC(=O)NC(C)(C)Cc1ccc(Cl)cc1`, the Potency result was “inactive”. As for `CCC(OC(C)=O)C(CC(C)NC)(c1ccccc1)c1ccccc1` (stereo not given), the Potency was 20 µM (active). `C=CCOC(Cn1ccnc1)c1ccc(Cl)cc1Cl` (stereo not given): the Potency was 20.6 µM (active). Take `CNC(C)Cc1ccccc1OC` (stereo not given): the Potency entry was “inactive”. As to `Cc1cccc(Cc2cnc[nH]2)c1C`, the Potency entry was “inactive”. Take `C[C@H]1CNCCc2ccc(Cl)cc21`: the Potency result is “inactive”. As to `CN(C)C(=O)Oc1cc(OC(=O)N(C)C)cc(C(O)CNC(C)(C)C)c1` (stereo not given), the Potency entry is “inactive”. As for `CCOC(=O)NC(O)C(Cl)(Cl)Cl` (stereo not given), the Potency entry is “inactive”. For the compound `CCNc1nc(Cl)nc(NCC)n1`, the Potency result is “inactive”. Consider `CN1CCc2cc(Cl)c(O)cc2[C@H]2c3ccccc3CC[C@@H]21`, for which the Potency entry is “inactive”. As to `C[C@]12CC[C@H]3[C@@H](CC=C4C[C@@H](O)CC[C@@]43C)[C@@H]1CC[C@@H]2O`, the Potency is 11.6 µM (active).
